Common to all, as to assay: NCI-60 one-dose screen, 48 h (100 = growth as untreated, 0 = no growth, -100 = all killed)
Settings in all cases: 10 µM unless noted

Test [1] relates to SR leukemia.
In test [2] the test system is OVCAR-8 ovarian.
The test system of test [3] is OVCAR-5 ovarian.
Test [4] concerns OVCAR-4 ovarian.
The subject of test [5] is SK-OV-3 ovarian.
For test [6], the system named is IGROV1 ovarian.
Test [7] deals with OVCAR-3 ovarian.
The subject of test [8] is HS 578T breast.
Test [9] concerns NCI/ADR-RES ovarian.
Test [10] has as its system RPMI-8226 leukemia.

Data on 30 compounds can be found in PubChem BioAssay (NCI).

Structures are written as SMILES. Compounds without any hit were thinned out: in the full panel of roughly 83,000, 20% have a hit.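 Plates (96-well) were seeded with cells, treated with compound at one concentration, and incubated for 48 hours before percent growth was determined.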 Values without a mark were called inactive. Activity calls are given as the source filed them. How the source made its calls: active means growth percent below 10; inactive means the rest.

As to `Cc1cc(-c2ccccc2)cc(C)n1`, the growth in test [1] was 99.4%; in [2], 106%; in test [3], 108%; in [4], 99.7%; in test [5], 109%; in test [6] it was 102%. Moreover, the growth is 127% in test [7], 111% in [8] and 110% in test [9].

Turning to `CCSc1ncc(Br)c(Sc2nc(N)nc3nc[nH]c23)n1`, the growth in [1] was 19.4%; in [10] it was 26.1%; in test [4], 58.4%; in test [5], 18.5%; in [6], 89.4%; in [7], 75.2%. Besides, the growth in [8] was 89.9%; in test [9], 33.4%.

On to `Nc1ncnc2c1CN(Cc1ccccc1)CC2`, for which the growth was 94.6% in [1]; 106% in test [2]; 114% in [3]; 102% in test [4]; 103% in test [5]; 118% in test [6]. The growth was 129% in test [7], 119% in test [8] and 104% in test [9].

Turning to `CC(C)=CCNc1ncnc2c1ncn2C1OC(COP(=O)(O)O)C(O)C1O` (stereo unspecified), the growth in test [1] is -15.2% (active); in test [10] it was 109%; in [3] it was 74.5%; in [4] it was 85.4%; in test [5], 12.9%; in test [6] it was 54.6%. In addition, the growth in test [7] is 0.0655% (active); in test [8], 63.8%; in [9] it was 39.1%.

Consider `N#Cc1ncc(-c2ccc(C(F)(F)F)cc2)c(NC2CCCCCC2)n1`, for which the growth in test [1] was 52.6%; in test [10], -5.45% (active); in [3] it was 38.8%; in test [4], 12.6%; in [5], 73.6%; in test [6], 32.5%. In addition, the growth in [7] was 1.17% (active); in test [8], 46.5%; in [9], 69.8%.

In the case of `CCOC(=O)c1sc(NC(=O)COc2cccc(/C=C3\Cc4ccc(Cl)cc4C3=O)c2)nc1C`, the growth in test [1] is 114%; in test [10], 57.5%; in test [3] it was 101%; in test [4], 118%; in [5], 114%; in test [7] it was 120%. For the same compound, the growth was 110% in test [8] and 97% in test [9].

Turning to `N=C1c2nc3n(c2C(=O)c2nc4n(c21)CCCCC4)CCCCC3`, the growth in [1] is 91.8%; in [10] it was 99.1%; in test [3], 123%; in [4] it was 93.2%; in test [5] it was 107%; in [6] it was 130%. Besides, the growth in test [7] is 111%; in test [8] it was 112%; in test [9], 110%.

Take `OCCN1CCN(CCCN2c3ccccc3Sc3ccc(C(F)(F)F)cc32)CC1`: the growth in test [1] is -42.9% (active); in test [10], 18.8%; in test [4], 62.5%; in test [5] it was 73.8%; in test [6], 24.5%; in test [7], 53.4%. In addition, the growth in [8] is 24.6%; in test [9], 46.8%.

Turning to `Cn1ccnc1C(=O)/C=C/c1ccc(C(=O)Nc2nc3ccccc3[nH]2)cc1`, the growth is 11.2% in [1]; 10.7% in [10]; 59.9% in test [3]; 36.7% in test [4]; 77.2% in [5]; 36% in test [6]. Also, the figures for the growth in test [7], in [8] and in test [9] were 7.54% (active), 40.2% and 24.6%, respectively.

Regarding `O=C1OC2(c3ccccc31)c1ccccc1-c1ccccc12`, the growth in test [1] is 41.4%; in [2] it was 101%; in test [3], 88.4%; in [4], 82.9%; in test [5] it was 91.7%; in test [6], 90.6%. Also, the growth in [7] was 93.6%; in test [8], 83.4%; in test [9] it was 90.8%.

Take `O=C(Nc1nc(-c2ccc(Cl)cc2)cs1)c1cc(-c2ccc(Br)cc2)nc2ccc(Cl)cc12`: the growth in test [1] is 15.4%; in test [10] it was 16.1%; in [3], 106%; in test [4], 47.3%; in [5], 86.6%; in [6], 30.8%. Moreover, the growth in [7] was 10%; in test [8] it was 49.4%; in test [9] it was 8.07% (active).

`CC(=O)Nc1cc2c3c(cccc3c1)-c1ccccc1-2`: the growth in [1] was 81.6%; in [2], 86.1%; in test [3], 85.6%; in [4] it was 71.5%; in test [5], 105%; in [6], 59%. Besides, the growth in test [7] was 92.8%; in test [8], 112%.

For the compound `O=C1C=CC(=O)N1c1ccccn1`, the growth in test [1] is 79.4%; in [2] it was 111%; in [3], 97.9%; in [4], 100%; in test [5] it was 115%; in test [6], 113%. The growth was 119% in test [7], 97.4% in test [8] and 106% in test [9].

Turning to `C(=C1c2ccccc2-c2ccccc21)c1ccncc1`, the growth was 9.55% (active) in [1]; 64.1% in [2]; 81% in [3]; 57.1% in test [4]; 75.5% in test [5]; 44.9% in [6]. Moreover, the growth in test [7] is 5.44% (active); in test [8], 49.5%; in test [9], 4.8% (active).

Take `CC(=O)N1N=C(c2ccc(C(F)(F)F)cc2)CC1c1ccc2c(c1)OCO2` (stereo unspecified): the growth in [1] is 89.5%; in test [2], 101%; in test [3] it was 100%; in test [4], 77.8%; in test [5], 104%; in test [6] it was 67%. The growth was 110% in [7] and 97.8% in test [8].

`COc1ccc(-c2c3c(N)nc(-c4ccncc4)nc3nc3c2c(C)nn3-c2ccccc2)cc1`: the growth in [1] is 17.1%; in test [2], 63.2%; in [3], 64.7%; in [4] it was 11.4%; in test [5], 53.4%; in test [6], 77%. Besides, the growth in [7] was 22.4%; in [8] it was 71.2%.

Consider `Cc1ncc(C(=O)Nc2ccc(CN3CCN(C)CC3)c(C(F)(F)F)c2)cc1C#Cc1cncc2ncccc12`, for which the growth in [1] is -13.2% (active); in test [10], 49.7%; in test [3], 69%; in [4], 51.7%; in test [5], 68.4%; in [6], 24.9%. For the same compound, the results for the growth in test [7], in test [8] and in test [9] were 83%, 47.9% and 86.8%, respectively.

Turning to `C#C[C@]1(O)CCC2C3CCc4cc(O)ccc4C3CC[C@@]21C` (stereo partly specified), the growth is 8.3% (active) in test [1]; 47.5% in [2]; 78.1% in [3]; 66.8% in test [4]; 43% in test [5]; 55.2% in test [6]. Moreover, the growth in test [7] was 16.1%; in test [8], 4.63% (active); in test [9] it was 13.5%.

Regarding `O=C1Nc2ccc(Cl)cc2/C1=C/c1cccs1`, the growth in test [1] was 99.4%; in test [10], 100%; in test [3], 110%; in test [4], 35.9%; in test [5], 93.6%; in [6] it was 65.1%. Further, the results for the growth in test [7], in test [8] and in test [9] were 87.8%, 96.2% and 92.8%, respectively.

For `COc1cc(OC)c2c(c1Cl)O[C@]1(C2=O)C(OCc2ccccc2)=CC(=O)C[C@H]1C`, the growth in test [1] is 7.41% (active); in test [10], -4.76% (active); in test [3], 17.2%; in [4] it was 39.2%; in [5], 10.2%; in test [7] it was -23.5% (active). Further, the figures for the growth in test [8] and in [9] were 18.7% and 7.55% (active), respectively.

Take `COC(=O)[C@H]1[C@H]2C[C@@H]3c4[nH]c5cc(OC)ccc5c4CCN3C[C@H]2C[C@@H](OC(=O)/C=C/c2cc(OC)c(OC)c(OC)c2)[C@@H]1OC`: the growth is -7.74% (active) in test [1]; 50.6% in test [2]; 113% in [3]; 13.6% in [4]; 98.6% in test [5]; 38.4% in test [6]. In addition, the growth in [7] is -42.8% (active); in [8] it was 69.3%; in test [9], 49.1%.

As for `COc1cnc2c(c1)C(=O)c1c-2n(CCCN2CCOCC2)c(=O)c2cc(F)ccc12`, the growth in test [1] is 1.17% (active); in [2] it was 0.87% (active); in test [3] it was -13.2% (active); in [4] it was 15.7%; in test [5], -25.1% (active); in test [6], 12.2%. Also, the figures for the growth in test [7], in test [8] and in test [9] were -29.9% (active), 12.5% and 4.01% (active), respectively.

Regarding `N#CC1c2ccccc2C=CN1C(=O)N(c1ccccc1)c1ccccc1` (stereo unspecified), the growth is 1.1% (active) in test [1]; 76% in test [2]; 107% in [3]; 77% in test [4]; 110% in [5]; 13.5% in test [6]. Also, the growth in test [7] was -34.3% (active); in test [8], 52.9%.

Take `COCCCNS(=O)(=O)c1ncnc2nc[nH]c12`: the growth in [1] is 108%; in test [10], 107%; in test [3], 100%; in test [4], 113%; in [5] it was 121%; in test [6], 142%. For the same compound, the growth in test [7] is 102%; in [8] it was 104%; in test [9], 99.5%.

Take `O=C(Nc1ccccc1)c1cc(-n2cnc([N+](=O)[O-])c2)cc(-n2cnc([N+](=O)[O-])c2)n1`: the growth in [1] is 84.2%; in [2], 92.7%; in test [3], 109%; in test [4], 100%; in test [5], 104%; in test [6] it was 126%. Besides, the growth was 105% in test [7] and 96.7% in test [8].

Regarding `CCN(CC)CCCCCCCNc1c2ccc(Cl)cc2nc2ccc(OC)cc12`, the growth in test [1] was -16.5% (active); in [2] it was -41.8% (active); in test [3], -8.18% (active); in test [4] it was -43% (active); in [5], -30.7% (active); in test [6], -64.3% (active). The figures for the growth in test [7], in test [8] and in [9] were -39.6% (active), -42.7% (active) and 12.7%, respectively.

With `COc1ccc(-c2ccc(O)c(C(=O)/C=C/c3cc(OC)c(OC)c(OC)c3)c2)cc1`, the growth in test [1] is 56.2%; in [2], 71.8%; in [3] it was 106%; in test [4], 79.6%; in [5], 77.6%; in test [6], 78.3%. Besides, the values for the growth in test [7], in test [8] and in test [9] were 93.7%, 113% and 69.9%, respectively.

As to `O=C(O)CNC(=O)C1(N2C(=O)c3ccccc3C2=O)CCCC1`, the growth is 99.3% in test [1]; 104% in [2]; 101% in [3]; 99.4% in [4]; 111% in test [5]; 119% in test [6]. Further, the growth in test [7] was 139%; in [8], 128%; in test [9], 110%.

With `O=C(c1ccccc1)c1ccc(Oc2ccc([N+](=O)[O-])cc2[N+](=O)[O-])cc1`, the growth is 14.6% in [1]; 41.5% in test [2]; 59.9% in test [3]; 28.5% in test [4]; 99.9% in test [5]; 1.87% (active) in test [6]. Besides, the figures for the growth in test [7], in test [8] and in test [9] were 48.7%, 90.7% and 4.04% (active), respectively.

As to `COc1cc2c(cc1OC)C(CC1(O)CCCCC1)N(S(=O)(=O)c1ccc(C)cc1)CC2` (stereo unspecified), the growth is -10.4% [100 µM] (active) in test [1]; 26.8% [100 µM] in test [2]; 76.2% [100 µM] in test [3]; 25.4% [100 µM] in [4]; 80% [100 µM] in test [5]; 53.6% [100 µM] in test [6]. Further, the growth in test [7] was -15.5% [100 µM] (active); in test [8], 57.3% [100 µM]; in test [9], 34.5% [100 µM].
